According to the supplement of paper PMC8285479:
Structures can show the parent of a compound that is named as a salt. ± gives the standard deviation of the averaged measurements. The full ranking holds about 1,900 compounds; the median of “normalised cell viability (NPI; 0 = phenylarsine oxide control, 1 = DMSO control)” is about 1, and the lowest 2% start at about 0.039. Only a selection was taken, and the lowest values are over-represented in it overall.

Test system: NCI-H1944
Experiment: normalised cell viability (NPI; 0 = phenylarsine oxide control, 1 = DMSO control) (fraction of DMSO control); NCI-H1944 is a non-small cell lung cancer line; higher = more viable cells (less compound toxicity)
Conditions: 6 days
[1] = glucocorticoid arm: hydrocortisone 2.75 uM co-treatment, compound 1 µM
[2] = glucocorticoid arm: hydrocortisone 2.75 uM co-treatment, compound 5 µM
[3] = glucocorticoid arm: hydrocortisone 2.75 uM pre-treated 2 days and continued, compound 1 µM
[4] = glucocorticoid arm: hydrocortisone 2.75 uM pre-treated 2 days and continued, compound 5 µM
[5] = glucocorticoid arm: vehicle, compound 1 µM
[6] = glucocorticoid arm: vehicle, compound 5 µM
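Note: CTB read-out in 384-well plates, triplicate wells, NPI normalised per plate against 1 µM phenylarsine oxide (0) and 0.1% DMSO (1) controls.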

SMILES	normalised cell viability [1]	normalised cell viability [2]	normalised cell viability [3]	normalised cell viability [4]	normalised cell viability [5]	normalised cell viability [6]
CC(C)C[C@H](NC(=O)[C@H](O)[C@H](N)Cc1ccccc1)C(=O)O [Epibestatin hydrochloride]	1.003 ± 0.0064	0.9953 ± 0.004	0.9977 ± 0.004	0.9947 ± 0.005	0.9957 ± 0.0067	1.007 ± 0.0058
C#C[C@]1(O)CC[C@H]2[C@@H]3CCC4=Cc5oncc5C[C@]4(C)[C@H]3CC[C@@]21C [Danazol]	0.998 ± 0.001	1 ± 0.021	0.991 ± 0.022	1.01 ± 0.027	1.007 ± 0.0058	1.013 ± 0.0058
C[C@]12CC[C@H](O)CC1=CC[C@@H]1[C@@H]2CC[C@]2(C)C(c3cccnc3)=CC[C@@H]12 [Abiraterone]	1.043 ± 0.0058	1.18 ± 0.023	1.05	1.11 ± 0.025	0.848 ± 0.021	1.05 ± 0.011
O=C(NCCCNc1nc(Nc2cccc(NC(=O)N3CCCC3)c2)ncc1I)c1cccs1	0.9797 ± 0.0095	0.993 ± 0.027	0.9587 ± 0.0025	1.05 ± 0.017	0.71 ± 0.01	0.3133 ± 0.0023
c1ccc2c(-c3cnn4cc(-c5ccc(N6CCNCC6)cc5)cnc34)ccnc2c1	1.043 ± 0.0058	0.832 ± 0.14	1.04 ± 0.01	1.09 ± 0.021	1.01 ± 0.011	0.0214 ± 0.0048
Nc1ncnc2c1nc(Br)n2C1OC2COP(=O)(O)O[C@@H]2C1O (stereo not given in full) [8-Bromo-cAMP sodium]	0.9863 ± 0.004	0.901 ± 0.017	0.983 ± 0.001	0.96 ± 0.016	0.9617 ± 0.0067	0.9647 ± 0.0093
Cc1nn(-c2ccccc2)c(C)c1C=NN1CCN(Cc2ccccc2)CC1	1.01 ± 0.01	0.991 ± 0.05	1.02 ± 0.011	0.9927 ± 0.0078	0.9987 ± 0.0023	0.996 ± 0.013
CNC(CC(=O)O)C(=O)O [NMDA (N-Methyl-D-aspartic acid)]	1.006 ± 0.0069	1.03 ± 0.037	1.01 ± 0.032	1.01 ± 0.013	1.003 ± 0.0058	0.9973 ± 0.0025
FC(F)(F)c1cc(COC2CCCNC2c2ccccc2)cc(C(F)(F)F)c1 [L-733,060 hydrochloride]	0.9863 ± 0.0067	0.843 ± 0.034	1 ± 0.014	0.993 ± 0.076	0.9957 ± 0.0067	0.928 ± 0.076
N=C(N)NC(=O)c1nc(Cl)c(N)nc1N [Amiloride hydrochloride]	0.9737 ± 0.006	0.966 ± 0.023	0.991 ± 0.0052	0.992 ± 0.025	0.9947 ± 0.0084	1.003 ± 0.0064
N/C(=N\C(=O)c1nc(Cl)c(N)nc1N)NCc1ccccc1 [Benzamil hydrochloride]	1.023 ± 0.0058	1.04 ± 0.01	1.03 ± 0.011	1.05 ± 0.028	0.9897 ± 0.0045	1.02 ± 0.016
N/C(=N\C(=O)c1nc(Cl)c(N)nc1N)NCc1ccc(Cl)c(Cl)c1 [3',4'-Dichlorobenzamil hydrochloride]	0.99 ± 0.0089	0.0646 ± 0.03	0.998 ± 0.013	0.862 ± 0.014	0.98667 ± 0.00058	0.0118 ± 0.0064
CCCCCCCCCCCCCCCCCC(=O)NCC(COP(=O)([O-])OCC[N+](C)(C)C)OCC (racemic) [rac-2-Ethoxy-3-octadecanamido-1-propylphosphocholine]	1.017 ± 0.0058	1.04 ± 0.011	1.01 ± 0.011	1.04 ± 0.021	0.9997 ± 0.0091	1.002 ± 0.0067
CCCCOc1cc(CC2CNC(=O)N2)ccc1OC (stereo not given)	1.01 ± 0.01	1.01 ± 0.021	1.01 ± 0.011	1.01 ± 0.021	1.013 ± 0.0058	1.013 ± 0.0058
COC(=O)C[C@](O)(CCCC(C)(C)O)C(=O)O[C@@H]1C(OC)=C[C@]23CCCN2CCc2cc4c(cc2[C@H]13)OCO4 [Omacetaxine mepesuccinate]	0.00277 ± 0.001	1.08 ± 0.026	0.0391 ± 0.002	1.03 ± 0.021	0.00151 ± 0.00092	1.017 ± 0.0058
O=c1[nH]c2cc(Cl)c(Cl)cc2[nH]c1=O [6,7-Dichloroquinoxaline-2,3-dione]	1.01 ± 0.011	1.04 ± 0.011	1.003 ± 0.0061	1.04 ± 0.021	0.989 ± 0.007	1.002 ± 0.0068
NC(=O)c1cc[n+](CC2=C(C(=O)O)N3C(=O)[C@@H](NC(=O)C(c4ccccc4)S(=O)(=O)[O-])[C@H]3SC2)cc1 (stereo not given in full) [Cefsulodin sodium salt hydrate]	1.01	1.013 ± 0.0058	1.02	1.01 ± 0.014	0.997 ± 0.013	0.9997 ± 0.0096
CCc1cnn2c(NCc3ccc[n+]([O-])c3)cc(N3CCCC[C@H]3CCO)nc12	0.0547 ± 0.0038	0.0409 ± 0.0039	0.144 ± 0.004	0.153 ± 0.0068	0.0139 ± 0.0022	0.00878 ± 0.0013
Oc1cc2c(cc1O)C(c1ccccc1)CNCC2 (racemic)	0.987 ± 0.014	0.982 ± 0.013	0.982 ± 0.023	0.972 ± 0.011	0.992 ± 0.0044	0.9913 ± 0.0021
OC(CN1CCC(Cc2ccc(F)cc2)CC1)c1ccc(Cl)cc1 (stereo not given) [Eliprodil]	0.9487 ± 0.0064	0.9277 ± 0.0051	0.9827 ± 0.0091	0.971 ± 0.0076	0.9973 ± 0.0046	0.9967 ± 0.0058
Nc1ccccc1NC(=O)c1ccc(CNC(=O)OCc2cccnc2)cc1 [Entinostat (MS-275)]	1.05 ± 0.015	0.184 ± 0.004	1.023 ± 0.0058	0.302 ± 0.018	0.866 ± 0.026	0.02 ± 0.0035
CC(=O)Nc1ccc(C(=O)Nc2ccccc2N)cc1	1.02 ± 0.011	1.063 ± 0.0058	1.033 ± 0.0058	1.06 ± 0.011	0.9833 ± 0.0057	0.906 ± 0.052
COc1ccc(C(=O)NCc2cccnc2)cc1C(=O)NCc1cccnc1 [Picotamide]	0.989 ± 0.017	0.992 ± 0.004	0.867 ± 0.26	1 ± 0.016	1.007 ± 0.0058	1.003 ± 0.0064
Nc1ccccc1NC(=O)c1ccc(CNC(=O)OCc2cccnc2)cc1 [Entinostat]	0.925 ± 0.019	0.0313 ± 0.0074	0.962 ± 0.013	0.0766 ± 0.011	0.348 ± 0.03	0.00136 ± 0.00059
Cc1ccc(NC(=O)c2ccc(CN3CCN(C)CC3)cc2)cc1Nc1nccc(-c2cccnc2)n1	1.043 ± 0.0058	1.1 ± 0.032	1.04 ± 0.011	1.05 ± 0.01	0.9957 ± 0.004	1 ± 0.014
Cc1ccc(NC(=O)c2ccc(CN3CCN(C)CC3)cc2)cc1Nc1nccc(-c2cccnc2)n1 [Imatinib Mesylate]	1.05 ± 0.015	1.14 ± 0.021	1.05 ± 0.015	1.1 ± 0.032	1.01 ± 0.01	1.03 ± 0.011
CC(=O)Nc1ccc(C(=O)Nc2ccccc2N)cc1 [CI994 (Tacedinaline)]	0.9813 ± 0.0093	1.03 ± 0.029	0.999 ± 0.012	1.02 ± 0.02	0.9707 ± 0.0072	0.9157 ± 0.008
Nc1ccccc1NC(=O)c1ccc(CNc2nccc(-c3cccnc3)n2)cc1 [Mocetinostat (MGCD0103)]	1.033 ± 0.0058	0.00494 ± 0.0024	1.02 ± 0.02	0.0153 ± 0.0051	0.585 ± 0.02	0.00194 ± 0.00024
Cc1ccc(NC(=O)c2ccc(CN3CCN(C)CC3)cc2)cc1Nc1nccc(-c2cccnc2)n1 [Imatinib (Gleevec)]	1.05 ± 0.017	1.14 ± 0.015	1.037 ± 0.0058	1.1 ± 0.01	1.01 ± 0.015	1.033 ± 0.0058
Cc1cc(NC(=O)c2cccc(NC(=O)/C=C/CN(C)C)c2)ccc1Nc1nccc(-c2cccnc2)n1	0.989 ± 0.016	0.943 ± 0.017	1.007 ± 0.0058	0.917 ± 0.026	0.959 ± 0.011	0.702 ± 0.033
